Compound activity deposited in PubChem by National Center for Advancing Translational Sciences (NCATS).
DRD3 antagonist: qHTS of D3 Dopamine Receptor Antagonist: qHTS | 360,000 compounds, 2.5% hits | max response, negative = inhibition, % | D(3) dopamine receptor (Homo sapiens), P35462 | AID 652054, 2013 | D3R cells, DiscoveRx beta-arrestin luminescence, antagonist mode; hits give low values; in the data active = max response below about -50%; inconclusive = no clear call, values can overlap the other calls
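Cells expressing the human receptor were seeded at 1500 cells/well, incubated overnight at 37 degrees C in 5% CO2, then exposed to library compounds with dopamine controls for 90 minutes at 37 degrees C before luminescent detection.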
D1 antagonist: Antagonist of Human D 1 Dopamine Receptor: qHTS. D(1A) dopamine receptor (Homo sapiens), P21728. HEK293 TREx D1 cells, calcium flux, dopamine EC80; hits give low values. activity change, negative = inhibition, % at 10 µM. 360,000 compounds, 3.2% hits. AID 504652, 2011; in the data active = activity change below about -30%
Target sequence (P21728 whole entry, looked up): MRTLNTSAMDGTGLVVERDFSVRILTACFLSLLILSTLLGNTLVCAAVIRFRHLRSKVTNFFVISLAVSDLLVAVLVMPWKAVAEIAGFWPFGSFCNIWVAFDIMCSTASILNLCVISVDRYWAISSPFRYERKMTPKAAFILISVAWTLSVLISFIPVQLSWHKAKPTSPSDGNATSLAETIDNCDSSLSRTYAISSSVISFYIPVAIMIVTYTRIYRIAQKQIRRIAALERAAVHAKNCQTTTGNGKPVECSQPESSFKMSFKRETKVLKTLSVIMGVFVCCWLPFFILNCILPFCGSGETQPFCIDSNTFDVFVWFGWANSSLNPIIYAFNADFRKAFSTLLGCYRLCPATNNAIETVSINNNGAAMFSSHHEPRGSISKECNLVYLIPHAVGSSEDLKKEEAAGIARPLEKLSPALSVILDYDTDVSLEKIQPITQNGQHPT
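HEK293 T-REx cells expressing inducible, force-coupled D1 receptor; no-wash Ca dye, 30–90 min RT. Cmpd → 180 s read at 1 Hz → EC80 DA → 180 s read.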
DRD3 agonist: qHTS of D3 Dopamine Receptor Agonist: qHTS. D(3) dopamine receptor (Homo sapiens), P35462. D3R DiscoveRx beta-arrestin cells, luminescence, 90 min. max activation, %. 410,000 compounds, 0.58% hits; in the data active = max activation above about 30%
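Cells at 1500/well, incubated overnight, then treated with pinned compounds (dopamine as control) for 90 min at 37 degrees C. DiscoveRx reagent added for 30 - 60 minutes at room temperature; luminescence read.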
D1 agonist: Allosteric Agonists of the Human D1 Dopamine Receptor: qHTS; AID 504660, 2011; activation, % at 2 µM; 360,000 compounds, 1% hits; HEK293 T-REx D1 cells, calcium flux, agonist mode; in the data active = activation above about 30%
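Agonism was scored from calcium flux recorded over 180 s (1 read/s) after pintool compound addition, following a 10-cycle baseline. Cells were inducible force-coupled HEK293 TREx D1, plated overnight at 30 C and loaded with no-wash calcium dye.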
D1 PAM: Potentiators of Human D1 Dopamine Receptor: qHTS; D(1A) dopamine receptor (Homo sapiens), P21728; HEK293 TREx D1 cells, calcium flux, dopamine EC20 potentiation; potentiation, % at 10 µM; 360,000 compounds, 0.036% hits; in the data active = potentiation above about 30%
Hits are given with their value; - = inactive; ? = inconclusive; . = no result given; ! = not active in a repeat. The list is not random: actives were taken first. Their share in the collection is about 6.1%.

SMILES | DRD3 antagonist | D1 antagonist | DRD3 agonist | D1 agonist | D1 PAM
FC(F)(F)c1ccc2c(c1)nnn2C1CCN(Cc2nnnn2Cc2ccccc2)CC1 | ? | -42 | - | - | -
Cc1ccc(Cn2cccc(C(=O)Nc3ccc(C)c(Cl)c3)c2=O)cc1 | . | . | - | - | -
Cc1ccc(Cn2nnnc2CN2CCC(n3nnc4cc(C(F)(F)F)ccc43)CC2)cc1 | - | -39 | - | - | -
CC1C2Cc3ccc(O)cc3[C@]1(C)CCN2CCc1ccccc1 (stereo partly drawn) | -93 | . | - | . | .
CN1CCN(c2csc3ccc(F)cc3c2=O)CC1 | . | - | - | - | -
CN[C@@H]1C[C@@H](c2ccc(Cl)c(Cl)c2)c2ccccc21 | . | -51 | - | - | -
FC(F)(F)c1ccc(CN2CCNCC2)cc1 | - | - | - | - | -
COc1cccc(N2CCN(Cc3ccc(Cl)cc3)CC2)c1 | -94 | - | - | - | -
C[CH2][Hg][S]c1ccccc1C(=O)O | -64 | . | - | . | .
CCOC(=O)C1=C(N)OC2=C(C(=O)CCC2)C12C(=O)Nc1ccccc12 (stereo not drawn) | - | - | - | - | -
COc1ccc(NC(=O)CN2C(=O)CN=C(c3ccccc3)c3ccccc32)c(OC)c1 | . | - | - | - | -
O=C(CN1CCOCC1)c1cccc2ccccc12 | -55 | - | - | - | -
Oc1ccc(-[n+]2c(-c3ccccc3)cc(-c3ccccc3)cc2-c2ccccc2)cc1 | - | - | - | - | -
Cc1ccccc1Cn1cccc(C(=O)Nc2nc3ccccc3s2)c1=O | . | - | - | - | -
CC1CCN(CC#CCOc2ccc(Cl)cc2)CC1 | -105 | - | - | - | -
CCN(CC)C(=O)c1ccc(NC(=O)CCn2nc(-c3ccc(C)cc3)c3ccccc3c2=O)cc1 | . | - | - | - | -
CCOc1ccc(C2C(C#N)=C(N)Oc3c2c(=O)oc2ccccc32)cc1 (stereo not drawn) | - | - | - | - | -
O=C(c1ccc2c(c1)OCO2)C1CCCN(CC2CCCCC2)C1 (stereo not drawn) | -83 | - | - | - | -
O=C(c1cc(F)ccc1F)C1CCCN(Cc2cccc(Cl)c2)C1 (stereo not drawn) | -79 | - | - | - | -
C#CCN1CC(=O)N(COC(=O)C2C(C=C(C)C)C2(C)C)C1=O (stereo not drawn) | . | . | - | . | .
c1ccc2c(c1)CSc1ccccc1C2C1=NCCN1 (stereo not drawn) | - | - | - | - | -
Cc1ccc(Cn2nnnc2CN2CCC(n3nnc4cc(C)ccc43)CC2)cc1 | - | - | - | - | -
CC[C@H]1C[C@H]2[C@@H]3CCC4=CC(=O)CC[C@@H]4[C@H]3CC[C@]2(C)[C@H]1O | . | . | - | . | .
COc1cccc(CNCCc2c[nH]c3ccccc23)c1 | -54 | - | - | - | -
COc1ccc(Cl)cc1NC(=O)CN1C(=O)CN=C(c2ccccc2)c2cc(Cl)ccc21 | . | - | - | - | -
SMILES | DRD3 antagonist | D1 antagonist | DRD3 agonist | D1 agonist | D1 PAM
CCOc1cc(CNCCc2c[nH]c3ccccc23)cc(Cl)c1OCC | -76 | - | - | - | -
NCC[C@H](O)C(=O)N[C@@H]1C[C@H](N)[C@@H](O[C@H]2O[C@H](CN)[C@@H](O)[C@H](O)[C@H]2N)[C@H](O[C@@H]2O[C@H](CO)[C@@H](O)[C@H]2O)[C@H]1O | . | . | - | . | .
COC(=O)C1=C(c2ccc(F)cc2OCc2ccccc2)C[C@@H]2CC[C@H]1N2C | -56 | - | - | - | -
O=C1C(c2ccccc2)=C(N2CC2)c2ccccc21 | - | - | - | - | -
CCOC(=O)[C@]12Cc3cc(OC)ccc3[C@H]1N(C1CCCCC1)C(=O)c1cc(OC)ccc12 | ? | . | - | . | .
CCOC(=O)[C@]12Cc3cc(C)ccc3[C@H]1N(C1CCCCC1)C(=O)c1cc(OC)ccc12 | -64 | . | - | . | .
Fc1ccc2c(c1)nnn2C1CCN(Cc2nnnn2C2CCCCC2)CC1 | -58 | - | - | - | -
O=C(c1cc(F)ccc1F)C1CCCN(CCCc2ccccc2)C1 (stereo not drawn) | -74 | - | - | - | -
CCCCCCN1CCN(c2ccccc2Cl)CC1 | -115 | - | - | - | -
CCOC(=O)C(O)(c1ccc(NC(=O)Oc2ccccc2)cc1)C(F)(F)F (stereo not drawn) | ? | - | - | - | -
CC(=O)N1CCC(N2CCCC(C(=O)c3cccc(Cl)c3)C2)CC1 (stereo not drawn) | - | - | 128.8 | - | -
COC(=O)C(Cc1ccc(N(CCCl)CCCl)cc1)N=Cc1ccccc1O (stereo not drawn) | ? | -40 | - | - | -
COC(=O)C(O)(c1ccc(NC(=S)NC(=O)c2ccc(Cl)cc2Cl)cc1)C(F)(F)F (stereo not drawn) | ? | -32 | - | 31 | -
COC(=O)C1=C(c2cccc(OCc3ccccc3)c2)C[C@@H]2CC[C@H]1N2C(=O)NCc1cc(C)oc1C(F)(F)F | - | -30.7 | - | - | -
CCCN(CCC)C1CCc2cccc(O)c2C1 (stereo not drawn) | - | . | - | . | .
COc1cccc(O)c1CN1CCCC(C(=O)c2sccc2C)C1 (stereo not drawn) | ? | - | - | - | -
Cc1nnc2n1-c1sc(CCC(=O)N3CCOCC3)cc1C(c1ccccc1Cl)=NC2 | . | . | - | . | .
COC(=O)C1=C(c2ccc(F)cc2OCc2ccccc2)C[C@@H]2CC[C@H]1N2C(=O)NC1Cc2ccccc2C1 | - | -31.3 | - | - | -
Cc1ccc(N2C(=O)NC(=O)/C(=C\C=C\c3ccco3)C2=O)cc1C | -58.6 | - | - | - | -
COC(=O)[C@@]1(Cc2ccc(F)cc2)[C@H]2c3cc(C(=O)N(C)C)[nH]c3C[C@H]2CN1C(=O)c1ccccc1 | - | -33 | - | - | -
O=C(O)CCCO | . | . | - | . | .
Fc1ccc(CCNCc2cccc(Cl)c2)cc1 | -56 | - | - | 42 | -
O=C1NC(=O)C(=Cc2ccc(Oc3ccc([N+](=O)[O-])cc3)cc2)C(=O)N1 | - | -36 | - | - | -
COc1ccc(C(=O)C2CCCN(CCc3ccccc3)C2)cc1OC (stereo not drawn) | -68.1 | . | - | . | .
c1ccc(C(OCCN2CCNCC2)c2ccccc2)cc1 | -68 | - | - | - | -
SMILES | DRD3 antagonist | D1 antagonist | DRD3 agonist | D1 agonist | D1 PAM
CC12CCCCC1=[N+]([O-])CN2O (stereo not drawn) | -62 | - | - | - | -
Cc1ccsc1C(=O)C1CCCN(Cc2ccc(-n3cccn3)cc2)C1 (stereo not drawn) | -63 | - | - | - | -
Fc1ccccc1CN1CCN(c2ccc(Cl)cc2)CC1 | ? | - | - | - | -
CCCN(CCC)C1Cc2cc(OC)c(OC)cc2C1 | -103.5 | . | - | . | .
CN1C(=O)NC(=O)C2(Cc3ccccc3N3CCOCC32)C1=O (stereo not drawn) | - | -32 | - | - | -
Cc1[nH]c2ccccc2c1C1=CCNCC1 | ? | - | - | - | -
Brc1ccc2c(c1)C(OC1CN3CCC1CC3)c1ccccc1CS2 (stereo not drawn) | ? | -36 | - | - | -
COc1nn(CSP(=S)(OC)OC)c(=O)s1 | . | . | - | . | .
COC(=O)C1=C(c2cccc(OCc3ccccc3)c2)C[C@@H]2CC[C@H]1N2C(=O)NCc1ccccc1 | - | - | - | - | -
Cc1ccc(N2C(=O)NC(=O)/C(=C\C=C\c3ccco3)C2=O)cc1 | - | - | - | - | -
